In PubChem BioAssay AID647 (Vanderbilt High Throughput Screening Facility, 2007):
The whole screen tested about 2,200 compounds, of which about 1,400 (64%) were called active.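 How the source made its calls: active means luminescence in either replicate above plate mean of wells with a partly effective reference agonist dose plus 3 SD; inactive means the rest.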 So high a share suggests a set chosen from earlier hits. The entries come from a sample that favours actives as a whole.

assay: isoproterenol-driven CRE-luciferase response modulation in HEK293 cells, confirmation, counter-screen for D1 allosteric modulator project, cell-based, secondary assay 2, luminescence (AID 647); conditions: isoproterenol EC30 counter-screen, at 10 µM, hits give high values;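 further: isoproterenol raises cAMP through native beta-adrenoceptor Gs so signal bypasses D1; raw luminescence counts from the Envision reader with one value per duplicate well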

Compound | luminescence
CCC(=NCc1ccco1)c1c(O)n(Cc2ccccc2)c(=O)[nH]c1=O | 3640 (active)
